# How the values were obtained:
# Experiment in all cases: universal protein binding microarray (PBM); transcription factors of Arabidopsis thaliana; high values mean tight binding
# GST-ANAC092(1-176) = target: T1, GST-ANAC092(1-176) (Arabidopsis thaliana, UniProt Q9FKA0 1-176); conditions: protein: recombinant; tags: GST; chain copies: 2; dsDNA, one strand shown
# T1 sequence: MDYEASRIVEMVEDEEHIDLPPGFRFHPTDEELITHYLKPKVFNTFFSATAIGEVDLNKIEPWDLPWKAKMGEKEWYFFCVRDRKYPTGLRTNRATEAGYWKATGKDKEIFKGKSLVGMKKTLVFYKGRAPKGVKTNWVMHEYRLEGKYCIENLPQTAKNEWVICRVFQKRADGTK
# In short: (§1)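 GST-tagged NAC-domain, full-length or DNA-binding-domain proteins were induced in cells, with zinc acetate added for zinc-finger proteins. They were purified on glutathione–Sepharose 4B and quantified by A280 or anti-GST western blot. Each was applied at 200 to 500 nM final, in duplicate, to custom all-10-mer Agilent 4 × 180K arrays made double-stranded by primer extension, with gapped and ungapped 8-mers scored. Binding is the normalised enrichment score (E-score).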
# GST-NTL6(1-168) = GST-NTL6(1-168) (Arabidopsis thaliana, UniProt Q9SCK6 1-168); conditions: protein: recombinant; tags: GST; chain copies: 2; dsDNA, one strand shown
# GST-NTL6(1-168), sequence (Q9SCK6 1-168): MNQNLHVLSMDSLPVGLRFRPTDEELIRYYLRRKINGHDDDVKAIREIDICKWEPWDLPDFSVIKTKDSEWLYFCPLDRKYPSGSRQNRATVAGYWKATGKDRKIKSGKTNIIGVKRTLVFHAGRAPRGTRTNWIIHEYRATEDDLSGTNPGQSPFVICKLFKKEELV
# In short: as §1
# GST-ANAC019 NAC domain = target: T2, GST-ANAC019 NAC domain (Arabidopsis thaliana, UniProt Q9C932 14-162); conditions: protein: recombinant; tags: GST; chain copies: 2; dsDNA, one strand shown
# T2 sequence: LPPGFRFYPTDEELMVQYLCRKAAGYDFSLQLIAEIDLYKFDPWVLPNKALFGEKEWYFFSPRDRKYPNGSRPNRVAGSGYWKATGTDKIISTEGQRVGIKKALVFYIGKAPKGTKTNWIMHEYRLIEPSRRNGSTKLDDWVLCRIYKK
# In short: as §1
# GST-ANAC055(1-171) = target: T3, GST-ANAC055(1-171) (Arabidopsis thaliana, UniProt Q9LDY8 1-171); conditions: protein: recombinant; tags: GST; chain copies: 2; dsDNA, one strand shown
# T3 sequence: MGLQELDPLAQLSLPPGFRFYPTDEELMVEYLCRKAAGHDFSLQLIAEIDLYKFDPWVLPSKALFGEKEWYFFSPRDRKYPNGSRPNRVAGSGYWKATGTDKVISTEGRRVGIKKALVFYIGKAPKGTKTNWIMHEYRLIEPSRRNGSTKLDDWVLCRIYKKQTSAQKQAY
# In short: as §1
# GST-ATAF1 NAC domain = target: T4, GST-ATAF1 NAC domain (Arabidopsis thaliana, UniProt Q39013 7-158); conditions: protein: recombinant; tags: GST; chain copies: 2; dsDNA, one strand shown
# T4 sequence: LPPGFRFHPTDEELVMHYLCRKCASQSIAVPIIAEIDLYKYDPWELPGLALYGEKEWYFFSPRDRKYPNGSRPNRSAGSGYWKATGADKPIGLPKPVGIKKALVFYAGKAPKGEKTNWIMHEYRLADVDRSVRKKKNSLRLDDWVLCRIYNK
# In short: as §1
# [1] = target: T5, GST-ANAC092(1-285) full length (Arabidopsis thaliana, UniProt Q9FKA0 1-285); conditions: protein: recombinant; tags: GST; chain copies: 2; dsDNA, one strand shown
# T5 sequence: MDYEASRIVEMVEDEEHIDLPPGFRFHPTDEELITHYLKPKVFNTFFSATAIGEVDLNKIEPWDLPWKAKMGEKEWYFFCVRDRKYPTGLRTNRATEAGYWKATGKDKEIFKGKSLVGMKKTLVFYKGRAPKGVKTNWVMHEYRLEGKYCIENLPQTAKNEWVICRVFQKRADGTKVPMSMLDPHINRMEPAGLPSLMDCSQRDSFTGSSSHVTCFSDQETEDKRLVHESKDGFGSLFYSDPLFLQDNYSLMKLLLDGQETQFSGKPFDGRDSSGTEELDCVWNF
# In short: as §1
# GST-NAP(1-166) = target: T6, GST-NAP(1-166) (Arabidopsis thaliana, UniProt O49255 1-166); conditions: protein: recombinant; tags: GST; chain copies: 2; dsDNA, one strand shown
# T6 sequence: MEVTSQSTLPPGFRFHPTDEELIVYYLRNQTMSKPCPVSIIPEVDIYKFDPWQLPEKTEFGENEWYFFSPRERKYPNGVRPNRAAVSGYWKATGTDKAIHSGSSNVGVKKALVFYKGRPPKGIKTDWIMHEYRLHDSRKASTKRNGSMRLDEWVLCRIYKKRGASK
# In short: as §1
# GST-NST2(1-184) = target: T7, GST-NST2(1-184) (Arabidopsis thaliana, UniProt Q9M274 1-184); conditions: protein: recombinant; tags: GST; chain copies: 2; dsDNA, one strand shown
# T7 sequence: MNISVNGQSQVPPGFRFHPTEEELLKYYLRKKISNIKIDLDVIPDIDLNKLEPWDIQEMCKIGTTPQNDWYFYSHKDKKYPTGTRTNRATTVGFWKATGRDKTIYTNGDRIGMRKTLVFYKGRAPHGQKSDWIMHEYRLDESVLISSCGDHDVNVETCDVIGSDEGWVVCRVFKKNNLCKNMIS
# In short: as §1
# GST-SND1(1-203) = target: T8, GST-SND1(1-203) (Arabidopsis thaliana, UniProt Q9LPI7 1-203); conditions: protein: recombinant; tags: GST; chain copies: 2; dsDNA, one strand shown
# T8 sequence: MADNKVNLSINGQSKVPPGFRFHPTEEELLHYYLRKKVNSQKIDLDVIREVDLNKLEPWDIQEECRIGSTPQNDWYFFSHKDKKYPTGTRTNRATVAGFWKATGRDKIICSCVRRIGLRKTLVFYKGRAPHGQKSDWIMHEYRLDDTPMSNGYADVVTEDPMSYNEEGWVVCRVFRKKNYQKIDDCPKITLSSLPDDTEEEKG
# In short: as §1
# GST-VND7 NAC domain = target: T9, GST-VND7 NAC domain (Arabidopsis thaliana, UniProt Q9C8W9 9-158); conditions: protein: recombinant; tags: GST; chain copies: 2; dsDNA, one strand shown
# T9 sequence: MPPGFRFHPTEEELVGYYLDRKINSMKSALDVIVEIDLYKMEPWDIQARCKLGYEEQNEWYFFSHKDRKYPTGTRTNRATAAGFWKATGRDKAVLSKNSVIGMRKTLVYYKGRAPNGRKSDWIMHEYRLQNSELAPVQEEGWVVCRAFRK
# In short: as §1
# GST-NTL8 NAC domain = target: T10, GST-NTL8 NAC domain (Arabidopsis thaliana, UniProt Q9XIN7 14-156); conditions: protein: recombinant; tags: GST; chain copies: 2; dsDNA, one strand shown
# T10 sequence: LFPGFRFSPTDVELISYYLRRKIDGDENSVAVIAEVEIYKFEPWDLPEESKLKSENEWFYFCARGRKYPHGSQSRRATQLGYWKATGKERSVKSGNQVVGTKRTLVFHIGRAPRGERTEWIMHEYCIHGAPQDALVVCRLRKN
# In short: as §1
# GST-WRKY1(266-371) = GST-WRKY1(266-371) (Arabidopsis thaliana, UniProt Q9SI37 266-371); conditions: protein: recombinant; tags: GST; dsDNA, one strand shown
# GST-WRKY1(266-371), sequence (Q9SI37 266-371): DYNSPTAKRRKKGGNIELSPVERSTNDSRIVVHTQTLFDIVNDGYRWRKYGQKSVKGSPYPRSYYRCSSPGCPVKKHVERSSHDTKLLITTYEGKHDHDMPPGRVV
# In short: as §1
Sequence,binding signal (GST-ANAC092(1-176)) [E-score],binding signal (GST-NTL6(1-168)) [E-score],binding signal (GST-ANAC019 NAC domain) [E-score],binding signal (GST-ANAC055(1-171)) [E-score],binding signal (GST-ATAF1 NAC domain) [E-score],binding signal [1] [E-score],binding signal (GST-NAP(1-166)) [E-score],binding signal (GST-NST2(1-184)) [E-score],binding signal (GST-SND1(1-203)) [E-score],binding signal (GST-VND7 NAC domain) [E-score],binding signal (GST-NTL8 NAC domain) [E-score],binding signal (GST-WRKY1(266-371)) [E-score]
ACGCTTCC,0.334,0.0789,0.171,0.106,0.139,0.402,0.0721,0.206,0.296,0.151,,
ACCCCGCC,0.271,0.182,0.295,0.123,0.253,0.264,0.1,0.213,0.32,0.241,0.284,
AAGAAACC,0.246,0.261,0.0937,0.135,0.177,0.311,,0.265,0.216,0.139,0.435,
AAGTCAGT,,,,,,,,,0.0862,,,0.411
TGAAGGAA,0.108,0.379,0.0877,0.0856,0.0713,0.0772,,0.197,0.342,0.0645,0.469,
TGAAGCAA,0.232,0.389,0.0575,,,0.32,,0.314,0.447,0.187,0.422,
GAAGGAAA,0.243,0.455,0.118,0.184,0.096,0.131,,0.214,0.234,0.108,0.485,
GGCGTCAA,,,,,,,,,0.0673,,,0.401
GGCGTAAC,0.21,,,,0.0594,0.277,0.0618,0.129,0.421,0.0835,,
CGTTGACA,,,,,,,,,0.0727,,,0.464
ATCGCGTA,0.261,,,,0.165,0.404,0.149,0.211,0.442,0.104,,
TGACTTAA,,0.342,,,0.107,0.102,,0.183,0.249,0.089,,0.427
AGCTTTCC,0.171,0.233,0.126,0.111,,0.133,,,0.123,0.116,0.434,
GTCAAACA,,,,,,0.11,,,0.0891,0.0699,,0.475
AAACCCTC,,0.141,0.0591,0.134,,,0.0744,,0.101,0.1,0.414,
ACCTTTCC,0.188,0.196,,0.0893,,0.0538,,0.0986,0.143,0.0596,0.431,
CCCCGCCC,0.325,0.319,0.329,0.178,0.262,0.343,0.0894,0.297,0.378,0.273,0.372,
AGGGTAAA,0.1,0.0852,,0.0614,,0.0699,0.0883,0.14,0.153,0.108,0.429,
